Screens deposited in PubChem by National Center for Advancing Translational Sciences (NCATS).
An excerpt weighted towards active compounds, which were near 7.4% of everything screened.
KinaseGlo FLuc = Kinase-Glo luciferase inhibition (counter-screen); Kinase-Glo luciferase, ATP luminescence, 8 min; 0.28% of 200,000 active; Q27757; Potency, µM (doses to about 38.3 µM), inactives show top-dose activity change, negative = inhibition, most hits filed as inhibitors; also: % is scaled to controls: 0 for no effect and ±100 for the full control effect; nearly all actives have a fitted effect of over 60% in size
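Compounds were added to a substrate mix at pH 7.2 (50 mM imidazole, 10 uM ATP, within the enzyme's linear range), followed by Kinase-Glo detection reagent; luminescence was measured after 8 minutes at ambient temperature.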
SMN2 splice up = SMN2 splice variant enhancement; HEK293 SMN2-luciferase splicing reporter, luminescence, 30-36 h; Potency, µM (doses to about 46.1 µM), for inactives: at the highest dose activity change, positive = activation, actives largely listed as activators; 2.8% of 210,000 active; AID 1458; also: % of control where 0% means no effect; nearly all actives have a fitted effect of over 55% in size
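HEK293 cells carry an SMN2 minigene-luciferase reporter in which exon 7 inclusion puts luciferase in frame. Cells were seeded at 2000 cells/well, attached for 10-12 hours, then exposed to compounds for 30-36 hours at 37C before ONE-Glo luminescence.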
FLuc modulator = counter-screen for miR-21 project: firefly luciferase inhibitors or activators | P08659 | purified FLuc, Km substrates, luminescence inhibition | Potency, µM (titrated, usually from 57.5 µM), inactives show top-dose activity change, negative = inhibition, most hits filed as inhibitors | 6.9% of 360,000 active;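 also: plate controls were vehicle for no effect and reference inhibitor for full effect; nearly all actives have a fitted effect of over 55% in size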
Target sequence (P08659 whole entry, looked up): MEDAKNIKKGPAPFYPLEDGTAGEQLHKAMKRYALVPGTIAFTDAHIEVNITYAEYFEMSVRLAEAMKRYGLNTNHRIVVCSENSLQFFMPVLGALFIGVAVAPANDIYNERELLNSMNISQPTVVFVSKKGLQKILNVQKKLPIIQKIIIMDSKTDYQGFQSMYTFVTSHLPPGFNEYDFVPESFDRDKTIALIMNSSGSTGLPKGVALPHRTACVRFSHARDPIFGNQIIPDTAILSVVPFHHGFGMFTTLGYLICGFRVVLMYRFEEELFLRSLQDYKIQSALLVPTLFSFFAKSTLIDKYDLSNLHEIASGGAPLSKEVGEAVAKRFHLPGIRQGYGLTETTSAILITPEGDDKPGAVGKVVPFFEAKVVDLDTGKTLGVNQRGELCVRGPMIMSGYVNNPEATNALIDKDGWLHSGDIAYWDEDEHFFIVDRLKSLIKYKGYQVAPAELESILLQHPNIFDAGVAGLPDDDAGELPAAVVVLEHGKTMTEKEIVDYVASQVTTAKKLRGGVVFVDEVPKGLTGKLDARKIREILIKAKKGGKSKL
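Biochemical qHTS of compounds, final roughly 60 µM downward over six points, against 10 nM purified firefly luciferase using Km concentrations of substrates (10 uM D-luciferin, 10 uM ATP) in Tris acetate pH 7.5 buffer; luminescence output.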
ELG1 genotox = induces genotoxicity in HEK293T cells with luciferase-tagged ELG1. AID 504466. HEK293T ELG1-luciferase reporter, luminescence, 16 h. Potency, µM (highest dose often 46 µM), for the others: top-dose activity change, positive = activation, most hits filed as activators. 1.3% of 330,000 active; also: % of control where 0% means no effect; nearly all actives have a fitted effect of over 60% in size
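ELG1-luciferase HEK293T cells, 2,000/well; compound pinned in; 16 hr, 37 °C, 5% CO2; ONE-Glo, 30 min RT; luminescence on CCD imager.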
Rab9 prom act = activates the Rab9 promoter; Potency, µM (highest dose often 9.22 µM), for inactives: at the top dose activation, negative = inhibition, hits mostly activators; 2.8% of 320,000 active; Huh7 Rab9 promoter-luciferase reporter, luminescence, 24 h; also: % of control where 0% means no effect; nearly all actives have a fitted effect of over 60% in size
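Luminescence read-out: Huh7 cells stably expressing Rab9-luciferase, treated 24 h with compound at 37 °C, then lysed with luciferase reagent for 10 min at ambient before reading.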
NPC1 promoter act = activators of NPC1 promoter; Huh7 NPC1 promoter luciferase reporter, 24 h; Potency, µM (top dose mostly 9.22 µM), without a hit: top-dose activation, most hits filed as activators; 2.4% of 320,000 active; also: % of control where 0% means no effect; nearly all actives have a fitted effect of over 60% in size
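Luminescence read-out of NPC1 promoter-driven luciferase in stably transfected Huh7 cells; compounds delivered in DMSO and left 24 h at 37C, 5% CO2, qHTS titration format.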
Numbers without * were called inactive; ? = inconclusive; nt = not tested or not shown; [ ] = another dose, or the depositor's remark. Calls follow the shape of the dose curve; as a rule, active = well fitted curve in the direction sought with a large enough effect; inconclusive = small, poorly fitted or top-dose-only effect, or another doubt; inactive = no such curve, though single readings can be large; an effect the other way counts as inactive or inconclusive. Potency is read from the fitted curve at half-maximal effect.

SMILES | KinaseGlo FLuc | SMN2 splice up | FLuc modulator | ELG1 genotox | Rab9 prom act | NPC1 promoter act
O=c1cc(-c2ccc(F)cc2)nc(SCc2nc(-c3ccc(Cl)cc3)no2)[nH]1 | nt | nt | -9% | nt | nt | nt
O=C(NS(=O)(=O)Nc1ccccn1)c1c[nH]c2ccccc12 | nt | nt | 0% | 1% | 2% | 2%
COc1cc(C2Nc3cc(Cl)c(S(N)(=O)=O)cc3S(=O)(=O)N2)ccc1OCc1ccccc1 (stereo not drawn) | -5% | 8% | ? | 16µM* | -4% | -2%
NNC(=O)c1ccccc1OCc1ccccc1 | nt | nt | -3% | 1% | -4% | -3%
COc1cccc(/C=N/NC(=O)c2ccc3nc[nH]c3c2)c1O | nt | nt | 19µM* | -2% | -3% | 4%
CCOc1ccc2c(c1)c(=O)c(C(=O)c1ccc3c(c1)OCO3)cn2Cc1ccc(F)cc1 | nt | -5% | 2% | nt | nt | nt
c1ccc(CCCNc2ncnc3nc[nH]c23)cc1 | -2% | -13% | -17% | 1% | 1% | 9%
O=C(COC(=O)Cc1c(Cl)cccc1Cl)NC1CCCC1 | nt | nt | nt | 2% | nt | nt
Cc1cccc(-n2ncc3c(N4CCC(C)CC4)ncnc32)c1 | 11% | 2.5µM* | 1.9µM* | ? | 0.89µM* | 1.1µM*
CCCn1c2ccccc2c2cnn(CC(=O)N(C)c3ccc(F)cc3)c(=O)c21 | nt | nt | 0% | nt | nt | nt
NC(=O)C1CCCN(C(=S)Nc2ccccc2)C1 (stereo not drawn) | 1% | -21% | 0% | 0% | 2% | -3%
Cc1cc(C)c2nc(NC(=O)c3ccco3)sc2c1 | nt | nt | 0.54µM* | 0.65µM* | 0.56µM* | 2.8µM*
COc1ccc(-c2sc3cc(OC)c(OC)cc3c2-c2ccc(O)cc2)cc1 | nt | nt | nt | 1% | nt | nt
Cc1ccc(S(=O)(=O)Nc2nc3ccc(N)cc3s2)cc1 | nt | nt | 3% | 0% | -1% | 0%
Cc1nc(N)sc1C(=O)Nc1ccccc1 | -26% | 28% | ? | ? | ? | ?
O=C(Nc1cccc(O)c1)c1ccc(Br)cc1 | -7% | 4% | 12µM* | 5.8µM* | ? | ?
O=C/C(=C\Nc1ccccn1)c1nc2cc(Cl)ccc2o1 | 4% | ? | ? | -2% | 26% | 10%
COc1ccc(-c2nnc(SCC(C)C)o2)cc1 | nt | nt | 1.5µM* | ? | 0.63µM* | 1µM*
Cc1ccc(-c2noc(C3CCCN(C(=O)c4ccccc4Br)C3)n2)o1 (stereo not drawn) | nt | nt | ? | 19% | ? | ?
Oc1ccc(-c2cn3ccccc3n2)cc1 | nt | nt | 5.4µM* | ? | 2.8µM* | 2.2µM*
O=C(Nc1nc2ccccc2[nH]1)c1ccc(OC(F)F)cc1 | nt | nt | 0.54µM* | 1.5µM* | 0.28µM* | 0.13µM*
CCOC(=O)c1cccc(NC(=O)CCc2c(C)nn(-c3ccc(N4CCCCC4)nn3)c2C)c1 | nt | nt | 11µM* | nt | nt | nt
Cc1ccc(/C=N/NC(=O)c2n[nH]c3c2CCCC3)cc1 | nt | nt | 2.4µM* | 6.5µM* | -6% | ?
Cc1ccc(-c2cc(C(=O)Nc3c(C#N)cnn3C)no2)cc1 | 4% | ? | 6.7µM* | 13% | 27% | 15%
Cc1nc(N)sc1C(=O)N/N=C/c1ccc([N+](=O)[O-])cc1 | nt | nt | -1% | 12% | 0% | ?
SMILES | KinaseGlo FLuc | SMN2 splice up | FLuc modulator | ELG1 genotox | Rab9 prom act | NPC1 promoter act
COc1ccccc1N1CCN(C(=O)/C=C/c2ccco2)CC1 | 2% | nt | ? | 12% | 18% | 4%
Cc1ccc(/C=N\NC(=O)c2ccc3c(c2)OCO3)o1 | nt | nt | 24µM* | ? | ? | ?
Cc1ccc(-c2c3c(=O)n(C)c(=O)n(C)c3c3c(C(F)(F)F)nc4ccccc4n23)cc1 | nt | -14% | ? | nt | nt | nt
Cc1cc(C)c2c(-n3cccc3)c(C(=O)NNS(=O)(=O)c3ccccc3)sc2n1 | -3% | -12% | -1% | 0% | -3% | 1%
O=C(CCNS(=O)(=O)c1cccc2nsnc12)Nc1ccc(F)cc1 | nt | -1% | 0% | nt | nt | nt
O=C(Nc1cccc(C(=O)OCc2cc(=O)n3c4c(sc3n2)CCCC4)c1)c1ccccc1 | nt | nt | 2.4µM* | nt | nt | nt
O=C(O)c1ccc(-n2cccc2/C=N\NC(=O)c2cc3cc(Br)ccc3o2)cc1 | nt | nt | 15µM* | -2% | -2% | -4%
COc1ccc(C(=O)C(OC(=O)c2ccccc2)c2ccccc2)cc1 (stereo not drawn) | 1% | 22% | ? | ? | ? | ?
CC1=CCC(C(=O)O)C(C(=O)Nc2ccc(-c3nc4ccc(C)cc4s3)cc2)C1 (stereo not drawn) | nt | nt | 3.4µM* | 5.2µM* | 23% | ?
COc1ccc(-c2csc3nc[nH]c(=O)c23)cc1OC | nt | nt | -3% | 0% | 7%[1.84 µM] | -1%
COC(=O)[C@@]1(Cc2ccccc2)[C@H]2C(=O)N(C)C(=O)[C@H]2[C@H]2CN=C(SCc3ccc(Cl)cc3)N21 | nt | nt | nt | -6% | nt | nt
Cc1cc(=O)oc2cc(NC(=O)c3cccc(S(=O)(=O)N(C)C)c3)ccc12 | nt | nt | ? | ? | 0.89µM* | 1.3µM*
O=C1NC(=S)N/C1=C/c1ccc2c(c1)OCO2 | nt | nt | ? | -15% | -14% | -5%
CCCCNC(=O)c1cc2ccccc2s1 | 0% | 6% | 17µM* | 0% | ? | 16%
CCOC(=O)[C@@H]1[C@H]2COc3ccc(Br)cc3[C@@H]2N2C(=O)N(c3ccc(Cl)cc3)C(=O)[C@@]12C | nt | nt | nt | -1% | nt | nt
Cc1ccc(NC(=O)C2CCCN(c3nc4ccccc4s3)C2)c(C)c1 (stereo not drawn) | nt | 4% | 2% | nt | nt | nt
CCOc1cc(C2NN=C(c3ccc(C)cc3)S2)ccc1O (stereo not drawn) | 0% | 16µM* | 5.4µM* | ? | 3.5µM* | 3.2µM*
CC(C)Oc1ccc(C2CC(=O)N(c3cccc(C(=O)O)c3)C2=O)cc1 (stereo not drawn) | 12% | 19% | 17µM* | ? | 3% | 28%
COc1ccc(NC(=S)N2CCC(c3ccccc3)C2)cc1 (stereo not drawn) | nt | nt | 6.7µM* | 9.2µM* | 2µM* | 2.5µM*
O=C(CSc1ccc([N+](=O)[O-])cn1)Nc1ccc2c(c1)OCCO2 | 0% | -6% | ? | 3% | 0% | 0%
COc1ccc(NC(=O)c2ccccn2)cc1OC | -17% | ? | 17µM* | ? | 4µM* | ?
N#Cc1c(NC(=O)c2ccccc2)sc2c1CCC2 | -6% | 2.2µM* | 2.7µM* | 2.9µM* | 0.63µM* | ?
Cc1cccc(NC(=O)c2c(C)nn(-c3ccccc3)c2Cl)c1 | 2% | 19% | 13µM* | 11% | ? | ?
CCN(CC)c1ccc(/C=C/C(=O)c2ccc(Br)cc2)cc1 | 2% | -3% | 17µM* | 1% | -2% | -10%
CN=C1S/C(=C\c2cn(CC(=O)OC)c3ccccc23)C(=O)N1C | -1% | 16% | 17µM* | 10% | 3% | 11%
COc1ccc(Nc2cc(C(=O)NCc3ccco3)c3ccccc3n2)c(OC)c1 | 1% | 4% | 15µM* | -6% | -3% | -3%
